According to PubChem BioAssay AID1009 (NMMLSC, 2008):
The campaign covered roughly 190,000 compounds. About 200 (0.11%) were called active. Rule as the data show it: active = inhibition above about 40%. Shown is part of a subset that was picked to be rich in actives.

Target: Induced myeloid leukemia cell differentiation protein Mcl-1 (Homo sapiens) (UniProt Q07820)
Experiment: Mcl-1/Bim interaction disruptors – biochemical, bead-based flow cytometry, multiplex, primary screen (AID 1009);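 also: 0% = no compound tracer wells and 100% = peptide blocker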
Details: Bim peptide-Mcl-1 binding, at 10 µM, hits give high values

Chain of Induced myeloid leukemia cell differentiation protein Mcl-1 (Homo sapiens) (Q07820 whole entry, looked up): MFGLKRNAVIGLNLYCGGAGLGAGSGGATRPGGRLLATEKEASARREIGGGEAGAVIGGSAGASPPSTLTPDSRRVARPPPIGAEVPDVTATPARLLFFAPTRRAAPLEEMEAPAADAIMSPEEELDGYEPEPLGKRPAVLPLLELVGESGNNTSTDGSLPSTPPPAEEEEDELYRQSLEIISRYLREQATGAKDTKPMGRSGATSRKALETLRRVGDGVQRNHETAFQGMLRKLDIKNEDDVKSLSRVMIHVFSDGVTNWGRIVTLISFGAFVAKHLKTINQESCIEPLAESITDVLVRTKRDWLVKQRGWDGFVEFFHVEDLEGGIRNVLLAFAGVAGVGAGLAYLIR

inhibition, inactive:
S=c1[nH]cc(-c2ccc(Cl)cc2)n1-c1ccccc1 3%
CCOCC(=O)Nc1ncc(S(=O)(=O)c2ccc([N+](=O)[O-])cc2)s1 0%
COC(=O)c1ccc(NC(=O)CSc2nncc3ccc(OC)c(OC)c23)cc1 1%
COc1cccc(NC(=O)COC(=O)CCOc2ccccc2OC)c1 0%
CCOC(=O)c1ccc(NNC(C)=O)c([N+](=O)[O-])c1 -1%
Cc1cc(C)c(C(N)=O)c(Cl)n1 0%
O=C(O)c1cccc(NC(=S)N/N=C/c2c[nH]c3ccccc23)c1 -3%
CCC(=O)NCc1cc(-c2nn(C)c(=O)c3ccccc23)ccc1OC -1%
CCC(=O)N1c2ccccc2NC2=C(C(=O)CCC2)C1c1ccco1 (configuration not stated) 0%
CN(C)c1ccc(/C=N\S(=O)(=O)c2ccccc2)cc1 -6%
O=C(CC1SC(=Nc2ccccc2)N(Cc2ccccn2)C1=O)Nc1cccc(Cl)c1 (configuration not stated) 2%
COCC1CCCN(Cc2cn[nH]c2-c2cc3ccccc3o2)C1 (configuration not stated) -3%
CCOC(=O)c1sc2nc(C)nc(Nc3ccc(OC)c(OC)c3)c2c1C 3%
CC(=O)N1CCN(S(=O)(=O)c2c(F)cc(F)c(Cl)c2F)CC1 -1%
Cc1ccc(C)c(Cn2cnc3c(oc4ccccc43)c2=O)c1 -1%
Cc1ccc2c(CC(=O)NCc3cccs3)coc2c1 -3%
Nc1[nH][nH]c(=O)c1N=Nc1ccc2c(c1)OCO2 0%
Cc1ccccc1NC(=O)Cn1c(=O)n(CC2CCCO2)c(=O)c2ccccc21 (configuration not stated) -1%
Cc1ccc(CN2CCN(Cc3ccccc3-c3ccco3)CC2CCO)o1 (configuration not stated) -1%
O=C(CCN1C(=O)c2ccncc2C1=O)Nc1cc(F)ccc1F 0%
O=C1CCC/C(=N\NC(=O)NC2CCCCC2)C1 1%
CCCOc1ccc(Cn2ccnc2)cc1[N+](=O)[O-] -1%
Cc1cc(C)nc(Nc2ncn[nH]2)n1 1%
COc1ccc(/C=N/OCC(=O)N(Cc2ccccc2)c2ccccc2C(=O)O)cc1 -1%
CCCCn1nc(C(=O)OCC(=O)Nc2sccc2C(N)=O)c2ccccc2c1=O -1%
CCc1c(SCCC(=O)O)nc2ccccc2c1C -1%
CC/C(=N\NC(=S)NC(C)C)c1ccc(OC(F)F)cc1 -2%
Cn1c(CCC(=O)OCC(=O)NCc2ccccc2Cl)nc(=O)c2ccccc21 -2%
CC1CCC(C(C)C)C(=O)/C1=C\c1ccc(NC(=O)CCC(=O)O)cc1 (configuration not stated) 0%
Cc1cc(=O)oc2c1c(C)nn2-c1ccc(Cl)cc1 2%
Cc1cc(NC(=O)CSCc2ccccc2C)no1 0%
N#CCOc1ccc(C2=NO[C@@H]3[C@@H]4C[C@@H]([C@H]5C(=O)N(c6ccc7c(c6)OCO7)C(=O)[C@@H]45)[C@H]23)cc1 -7%
N#C/C(=C\c1ccc(-c2cccc([N+](=O)[O-])c2)o1)C(=O)NCCN1CCOCC1 0%
O=C(NC(=S)NC1CCSC1=O)c1ccccc1F (configuration not stated) 0%
O=C1CS(=O)CN1c1ccc(Oc2ccccc2)cc1 (configuration not stated) 0%
CCOC(=O)c1sc(=NC(=O)/C=C/c2cccs2)n(C)c1C 3%
O=C(N/N=C/c1cc([N+](=O)[O-])ccc1O)/C(=C\c1cccs1)NC(=O)c1ccccc1 0%
Cc1cc(C)n2nc(SCC(=O)NC(=O)NCc3ccco3)nc2n1 0%
Cc1n[nH]c(=O)nc1N/N=C/c1cccs1 -1%
C/C(=N/OC(=O)c1c(-c2c(F)cccc2Cl)noc1C)c1cnccn1 -2%
O=C(CCN1C(=O)c2ccccc2C1=O)C1=NN[C@@H]2C(=O)N(c3ccc(F)cc3)C(=O)[C@H]12 -3%
Cc1cccc(C(=O)OCC(=O)NCC(C)C)c1O 4%
CC(=O)Nc1ccc(S(=O)(=O)N(C)c2ccc(OCC(=O)OCC(=O)N3CCCCC3)cc2)cc1 -2%
O=C(Nc1ccc(F)cc1)C1CCN(C(=O)c2ccc([N+](=O)[O-])cc2)CC1 0%
CCO[C@H]1OC(C(=O)N2CCOCC2)=C[C@@H](c2ccc3c(c2)OCO3)[C@@H]1CCCO -2%
CC(NC(=O)CC1SC(N)=NC1=O)c1ccccc1 (configuration not stated) -7%
COc1ccccc1NC(=O)C[n+]1ccccc1 0%
Cc1[nH]c2ccccc2c1/C=C(/C#N)C(=O)NC(C)C 0%
Cc1ccc(S(=O)(=O)N2CCN(C(=O)c3cccs3)CC2)cc1 -5%
Cc1c(CCOC(=O)c2cc([N+](=O)[O-])ccc2Cl)sc[n+]1CCCCS(=O)(=O)[O-] -1%
CC(=O)NC(NC(=S)Nc1c(C)n(C)n(-c2ccccc2)c1=O)C(Cl)(Cl)Cl (configuration not stated) 0%
CCN(CC)C(=O)C(=O)c1cn(CC(=O)NCc2ccc3c(c2)OCO3)c2ccccc12 0%
COCCNC(=O)NC(=O)COC(=O)C1(c2ccc(Cl)cc2)CC1 0%
COCCNC(=O)COc1ccccc1C 2%
CC(=O)N/N=C/c1cc2c(cc1[N+](=O)[O-])OCO2 -2%
CC(C(=O)NCC1CCCCC1)N(C)Cc1cccc(Cl)c1 (configuration not stated) -1%
Cc1ccc2c(c1)C1CN(C)CCC1N2C(=S)Nc1ccc(OC(F)F)cc1 (configuration not stated) -1%
COc1ccc(N2CCN(C(=O)C3CCN(S(=O)(=O)c4ccc(C)cc4)CC3)CC2)cc1 0%
CC(C)N(C)C(=O)CCc1nnc(CCc2c[nH]c3ccccc23)o1 -3%
CC(CO)NCC12CC3CC(CC(C3)C1)C2 (configuration not stated) 0%
O=C(NCc1ccc(F)cc1)C(c1ccccc1)N(C(=O)c1csnn1)C1CC1 (configuration not stated) -1%
Cc1cc(OCCN2CCCC2)cc(C(C)C)c1 -3%
O=C(COc1nc2ccccc2nc1N1CCOCC1)NCC(F)(F)F -3%
COc1cc(C2OC(c3cc(OC)c(OC)c(OC)c3)C(C)C2C)cc(OC)c1OC (configuration not stated) 0%
CCCCC1S/C(=N/N=C/c2cccs2)NC1=O (configuration not stated) -1%
Cc1ccc(S(=O)(=O)NCC(=O)OCC(=O)N2CCc3ccccc32)cc1 -6%
NS(=O)(=O)c1ccc(NC(=O)COC(=O)c2ccco2)cc1 1%
Cc1ccc2nc(C)cc(N/N=C/c3ccc(F)cc3)c2c1 0%
N#Cc1ccc(-c2nc3cc(C#N)c(C#N)cc3nc2-c2ccccc2)cc1C#N 1%
CC1(C)CC(=O)C(C2c3ccccc3S(=O)(=O)c3ccccc32)C(=O)C1 -1%
CCCNC(=O)NC(=O)COC(=O)CC(NC(N)=O)c1ccc(Cl)cc1 (configuration not stated) -8%
COc1ccc(-c2nc(CN3CCN(c4ncccn4)CC3)c(C)o2)cc1C -2%
Cn1cc(Cl)c(C(=O)NNC(=S)Nc2cccc(Cl)c2)n1 -1%
CN(C)C(=O)c1cccn(Cc2cccc(C(F)(F)F)c2)c1=O 0%
COc1cccc(NC(=S)C(C#N)=C2N(C)c3ccccc3N2C)c1 -1%
COc1ccc(CC2(CO)CCN(Cc3cnn(C)c3)CC2)cc1 8%
CCOC(=O)/C(C#N)=C/c1ccc(N2CCCCC2)cc1 0%
CC(=O)N1CCN(S(=O)(=O)c2ccc(C)c([N+](=O)[O-])c2)C1C(C)C (configuration not stated) 0%
O=C(Nc1nnc(-c2ccco2)o1)c1ccc(S(=O)(=O)N2CCOCC2)cc1 0%
COCCCNC(=S)N1CCCC(c2nc3cc(C)c(C)cc3[nH]2)C1 (configuration not stated) 6%
CCOC(=O)Cc1ncccc1C(=O)Nc1ccc(OC(F)(F)F)cc1 -7%
COCCNC(=O)CCCn1c(=O)c2ccccc2n(Cc2cccc([N+](=O)[O-])c2)c1=O 0%
O=C(CCN1C(=O)/C(=C/c2cccs2)SC1=S)NNC(=O)c1cccc(O)c1 0%
O=C(NCCCN1CCOCC1)c1ccc(N2CCCC2)c([N+](=O)[O-])c1 0%
CCCn1c(C(O)c2ccc(OCC)cc2)nc2ccccc21 (configuration not stated) 0%
Cc1ccc(OCC(=O)NNC(=S)NCc2ccccc2)cc1 0%
Cc1ccc(C(=O)NC(=S)Nc2ccc3[nH]c(=O)[nH]c3c2)cc1C -2%
Fc1ccccc1CNC(=S)Nc1ccc(Cl)cc1 -14%
COc1ccc(C(=O)NC2(C(F)(F)F)NC(=O)N(CCCc3ccccc3)C2=O)c(OC)c1OC (configuration not stated) -3%
COCCn1c(=NC(=O)c2ccccc2[N+](=O)[O-])sc2cc(S(C)(=O)=O)ccc21 -2%
Cc1ccc(S(=O)(=O)NCCC(c2ccccc2)c2ccccc2)cc1C(=O)O 1%
O=C(O)Cc1ccc(NCc2ccccc2Cl)cc1 -2%
Cc1ccc(NN=Nc2nc3c([nH]2)c(=O)n(C)c(=O)n3C)cc1 -7%
Cc1nc2ccccc2c(C)c1C(=O)c1ccc(F)cc1 0%
COc1ccc(Cl)cc1N(CC(=O)N/N=C/c1ccc(OCC(N)=O)cc1)S(C)(=O)=O 1%

inhibition, active:
Cc1ccc(S(=O)(=O)NC(=O)COc2ccccc2C)cc1 51%
Cc1ccc(S(=O)(=O)N(C)CC(=O)N2CCc3ccccc32)cc1 41%
